Results published in PubChem BioAssay (Tox21).
Values joined by “and” are separate entries in the source; they are usually repeats but may differ in a detail not shown here. Identical values can stand only once. Results filed as inconclusive are left out. Active and inactive are the calls of the source. Unless noted, calls come from the whole dose curve; as a rule, active = well fitted curve in the direction sought with a large enough effect in the repeat runs; inconclusive = weak or mixed curves; inactive = no such curve, though single readings can be large; an effect the other way counts as inactive or inconclusive.

What was measured:
[1] = qHTS assay for small molecule agonists of the p53 signaling pathway (AID 651631; calls by dose curve; note: nearly all actives have a fitted effect of over 15% in size)
In short: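 Testing took place in human colorectal HCT-116 cells with stable p53RE-driven beta-lactamase. After 16 h of compound exposure at 37 °C, a FRET substrate was added and fluorescence recorded 2 h later.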

[2] = qHTS assay for small molecules that induce genotoxicity in human embryonic kidney cells expressing luciferase-tagged ATAD5 (AID 651632); note: nearly all actives have a fitted effect of over 15% in size
In short: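 HEK293T cells carrying luciferase-tagged ATAD5 were given compound or DMSO vehicle and incubated 16 hr at 37C, 5% CO2. Luciferase activity was read after 30 min at room temperature with Amplite; a rise signals genotoxic stress.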

[3] = qHTS assay for small molecule agonists of the p53 signaling pathway - cell viability (AID 651633; calls by dose curve; note: nearly all actives have a fitted effect of over 30% in size; note: potency is the fitted concentration of half-maximal effect)
In short: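 Viability counter-read: CellTiter-Glo luminescence (30 min, room temperature) in the same p53RE-bla plates. These plates had been exposed to compounds for 16 h at 37 C.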

[4] = qHTS assay for small molecule disruptors of the mitochondrial membrane potential - cell viability (AID 720634; calls by dose curve;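 note: human HepG2 liver cancer cells; series mostly up to about 83 µM; nearly all actives have a fitted effect of over 20% in size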)
In short: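 HepG2 cells, 2,000 per well, attached overnight, then treated 1 hr at 37 C, 5% CO2. Viability read as ATP by CellTiter-Glo luminescence after 30 min at room temperature. Read in the same wells as the m-MPI membrane-potential dye assay.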

[5] = qHTS assay to test for compound auto fluorescence at 535 nm (green) in HepG2 cells (AID 720675)
[6] = qHTS assay to test for compound auto fluorescence at 460 nm (blue) in HEK293 cells (AID 720678)
In short: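 Auto fluorescence in the blue band was quantified as triamterene equivalency. HEK293 cells were seeded at 2,000/well, dosed after a 4-5 hr attachment, and kept overnight at 37C before the 405/460 nm reading.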

[7] = qHTS assay to test for compound auto fluorescence at 590 nm (red) in HEK293 cells (AID 720679)
In short: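 Autofluorescence equivalency to Rose Bengal sodium, 540/590nm, in HEK293 cells exposed overnight to 23 nL compound per well.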

[8] = qHTS assay to test for compound auto fluorescence at 535 nm (green) in HEK293 cells (AID 720680)
[9] = qHTS assay to test for compound auto fluorescence at 460 nm (blue) in HEK293 cell free culture (AID 720681)
In short: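 Blue fluorescence (Ex 405/Em 460 nm, triamterene-equivalent) was read immediately after pin transfer of compound or DMSO into medium (DMEM, 10% FBS) without cells.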

[10] = qHTS assay to test for compound auto fluorescence at 535 nm (green) in HEK293 cell free culture (AID 720682)
In short: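 DMEM + 10% FBS, cell-free; cpd or DMSO pinned in; Ex485/Em535 read; output as fluorescein-equivalent signal.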

[11] = qHTS assay to test for compound auto fluorescence at 590 nm (red) in HEK293 cell free culture (AID 720683)
In short: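 Red-channel autofluorescence of compounds in culture medium (DMEM, 10% FBS), no cells, measured at 540/590 nm. Rose Bengal sodium is the reference fluorophore for equivalence.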

[12] = qHTS assay to test for compound auto fluorescence at 590 nm (red) in HepG2 cell free culture (AID 720684)
In short: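 Plate contents were MEM with 10% FBS plus test compound or DMSO, no cells. Fluorescence was recorded with 540 nm excitation and 590 nm emission.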

[13] = qHTS assay to test for compound auto fluorescence at 460 nm (blue) in HepG2 cell free culture (AID 720685)
In short: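 Compound (23 nL) or DMSO pinned into cell-free MEM with 10% FBS; blue fluorescence read at 405/460 nm excitation/emission, expressed as auto-fluorescence equivalency to triamterene.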

[14] = qHTS assay to test for compound auto fluorescence at 590 nm (red) in HepG2 cells (AID 720674)
In short: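 Red autofluorescence (Ex/Em 540/590 nm, Rose Bengal sodium equivalents) was measured in HepG2 cells, 2,000 per well in MEM plus 10% FBS, plated overnight at 37 C. Readings were taken 1 hr after adding 23 nL compound or DMSO, at 37 C and 5% CO2.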

[15] = qHTS assay to test for compound auto fluorescence at 535 nm (green) in HepG2 cell free culture (AID 720686)
[16] = qHTS assay to test for compound auto fluorescence at 460 nm (blue) in HepG2 cells (AID 720687)
In short: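 Blue-channel autofluorescence (Ex/Em 405/460 nm, triamterene-equivalent) was measured after 1 hr compound exposure at 37 C, 5% CO2. Cells were HepG2, plated overnight at 37 C in MEM plus 10% FBS.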

[17] = target: Glucocorticoid receptor (Homo sapiens) (UniProt P04150); test: qHTS assay to identify small molecule agonists of the glucocorticoid receptor (GR) signaling pathway (AID 720691; active = well fitted activation curve with a large enough effect in the signal ratio in the repeat runs, not every such curve was filed as active; the % refers to the signal ratio)
In short: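 GR-bla HeLa cells carrying a GRE-driven beta-lactamase reporter, exposed to compounds for 18 h at 37 C. Reporter activation read as fluorescence after 2 h with LiveBLAzer B/G FRET substrate at room temperature.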

[18] = target: Glucocorticoid receptor (Homo sapiens) (UniProt P04150); test: qHTS assay to identify small molecule antagonists of the glucocorticoid receptor (GR) signaling pathway (AID 720692; active = well fitted inhibition curve with a large enough effect in the signal ratio in the repeat runs, not every such curve was filed as active; the % refers to the signal ratio)
In short: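 GR-bla HeLa cells carrying a GRE-driven beta-lactamase reporter received compound after 4 h plating, then dexamethasone (5 nM final). After 18 h at 37C, the FRET substrate was loaded for 2 h at room temperature and fluorescence read.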

[19] = qHTS assay for small molecule disruptors of the mitochondrial membrane potential (AID 720635)
In short: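 Mitochondrial membrane potential tracked with Mito-MPS dye, red aggregates (ex 540/em 590 nm) against green monomers (ex 490/em 535 nm). Compound treatment 1 hr at 37C, dye 30 min in HepG2.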

[20] = qHTS assay for small molecules that induce genotoxicity in human embryonic kidney cells expressing luciferase-tagged ATAD5 - cell viability (AID 651634; calls by dose curve; note: nearly all actives have a fitted effect of over 25% in size; note: potency is the fitted concentration of half-maximal effect)
In short: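 HEK293T cells carrying luciferase-tagged ATAD5, 2,000 cells/well, exposed to compound for 15.5 hr at 37C. Viability read as live-cell protease activity by CellTiter-Fluor fluorescence after 30 min at 37C.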
% is set by controls: 0 for no effect and ±100 for the full control effect.

Sequence of Glucocorticoid receptor (Homo sapiens) (P04150 whole entry, looked up): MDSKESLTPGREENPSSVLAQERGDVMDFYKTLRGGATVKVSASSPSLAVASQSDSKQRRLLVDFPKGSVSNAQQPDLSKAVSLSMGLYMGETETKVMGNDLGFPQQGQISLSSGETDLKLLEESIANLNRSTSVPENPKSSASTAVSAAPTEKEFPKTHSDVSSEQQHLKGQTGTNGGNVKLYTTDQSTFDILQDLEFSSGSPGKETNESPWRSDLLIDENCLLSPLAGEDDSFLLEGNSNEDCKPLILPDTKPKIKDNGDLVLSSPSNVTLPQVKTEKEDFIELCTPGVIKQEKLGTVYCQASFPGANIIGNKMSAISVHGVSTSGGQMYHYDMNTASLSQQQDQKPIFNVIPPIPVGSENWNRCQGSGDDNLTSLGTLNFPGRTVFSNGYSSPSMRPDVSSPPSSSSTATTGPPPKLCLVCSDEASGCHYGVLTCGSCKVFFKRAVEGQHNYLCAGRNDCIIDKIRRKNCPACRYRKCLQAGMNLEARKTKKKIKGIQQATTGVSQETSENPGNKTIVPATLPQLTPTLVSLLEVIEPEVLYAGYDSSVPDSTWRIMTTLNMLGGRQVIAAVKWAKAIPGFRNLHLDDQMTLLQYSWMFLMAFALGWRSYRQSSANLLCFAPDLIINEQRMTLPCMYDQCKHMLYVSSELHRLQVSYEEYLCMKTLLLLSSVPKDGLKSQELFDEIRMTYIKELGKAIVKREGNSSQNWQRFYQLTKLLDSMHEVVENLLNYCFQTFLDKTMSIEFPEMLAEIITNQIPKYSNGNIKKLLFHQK

CCCn1cc[n+](C)c1C
inactive: Potency [1] | Potency [2] | Potency [3] | outcome [4] | outcome [5] | outcome [6] | outcome [7] | outcome [8] | outcome [9] | outcome [10] | outcome [11] | outcome [12] | outcome [13]

CCOC(=O)COc1cc(-n2ncc(C(F)(F)F)c(C)c2=O)c(F)cc1Cl
inactive: Potency [1] | Potency [2] | Potency [3] | outcome [14] | outcome [5] | outcome [6] | outcome [7] | outcome [8] | outcome [9] | outcome [10] | outcome [11] | outcome [12] | outcome [13] | outcome [15] | outcome [16] | Potency [17] | Potency [18]

CCN[C@@H]1C[C@H](N)[C@@H](OC2OC(CN)=CCC2N)[C@H](O)[C@H]1O[C@H]1OC[C@](C)(O)[C@H](NC)[C@H]1O (stereo partly drawn)
inactive: Potency [1] | Potency [2] | Potency [3] | outcome [4] | Potency [19] | outcome [14] | outcome [6] | outcome [7] | outcome [8] | outcome [9] | outcome [10] | outcome [11] | outcome [13] | outcome [15] | outcome [16]

CC(=O)Oc1cccc(C)c1
inactive: Potency [1] | Potency [2] | Potency [3] | outcome [4] | Potency [19] | outcome [14] | outcome [5] | outcome [7] | outcome [8] | outcome [9] | outcome [10] | outcome [11] | outcome [12] | outcome [13] | outcome [15] | outcome [16]

COc1cc(C)nc(-n2nc(C)cc2OC)n1
inactive: Potency [1] | Potency [2] | Potency [3] | outcome [4] | Potency [19] | fluorescence, % of fluorescein control [5] 0.0331% [at 18.6 µM] | fluorescence, % of triamterene [6] 0.0208% [at 18.6 µM] | fluorescence, % of fluorescein [8] -0.0757% [at 18.6 µM] | fluorescence, % of fluorescent control [9] -0.0196% [at 18.6 µM] | activity change [10] -0.0111% [at 18.6 µM] | fluorescence, % of fluorescent control [11] 0.134% [at 18.6 µM] | fluorescence, % of Rose Bengal [12] -0.183% [at 18.6 µM] | fluorescence, % of fluorescent control [13] -0.138% [at 18.6 µM] | fluorescence, % of fluorescent control [16] -0.112% [at 18.6 µM] | Potency [17] | Potency [18]

CN(C)C(=O)Oc1cccc([N+](C)(C)C)c1
inactive: Potency [1] | Potency [2] | Potency [3] | outcome [4] | outcome [14] | outcome [5] | outcome [6] | outcome [7] | outcome [8] | outcome [9] | outcome [10] | outcome [11] | outcome [12] | outcome [13] | outcome [16] | Potency [17] | Potency [18]

CC(C)NNC(=O)c1ccncc1
inactive: Potency [1] | Potency [2] | Potency [3] | outcome [4] | Potency [19] | outcome [5] | outcome [6] | outcome [7] | outcome [8] | outcome [9] | outcome [10] | outcome [11] | outcome [13] | outcome [15] | Potency [17] | Potency [18]

C1CCC2(CCCCO2)OC1
inactive: Potency [2] | Potency [3] | Potency [20] | outcome [4] | Potency [19] | outcome [14] | outcome [5] | outcome [6] | outcome [7] | outcome [8] | outcome [9] | outcome [10] | outcome [11] | outcome [13] | outcome [15] | Potency [17] | Potency [18]

CCC(C(=O)NC(=O)NC(C)=O)c1ccccc1 (stereo not drawn)
inactive: Potency [2] | Potency [3] | Potency [20] | outcome [4] | Potency [19] | outcome [14] | outcome [5] | outcome [6] | outcome [7] | outcome [8] | outcome [9] | outcome [10] | outcome [11] | outcome [12] | outcome [13] | outcome [15] | outcome [16] | Potency [17] | Potency [18]

Cc1nc2ccc(CN(C)c3ccc(C(=O)N[C@@H](CCC(=O)O)C(=O)O)s3)cc2c(=O)[nH]1
inactive: Potency [2] | Potency [20] | outcome [4] | Potency [19] | outcome [5] | outcome [6] | outcome [7] | outcome [8] | outcome [9] | outcome [10] | outcome [11] | outcome [12] | outcome [13] | outcome [16]
active: Potency [3] 106 nM and 150 nM

CCCCCCC#CC(=O)OC
inactive: Potency [2] | Potency [3] | Potency [20] | outcome [4] | Potency [19] | outcome [14] | outcome [5] | outcome [6] | outcome [7] | outcome [8] | outcome [9] | outcome [10] | outcome [11] | outcome [12] | outcome [13] | outcome [15] | outcome [16] | Potency [17]

Cc1ncc([C@@H](CCCCCCc2ccc3c(n2)NCCC3)CC(=O)O)cn1
inactive: Potency [2] | Potency [3] | outcome [4] | outcome [14] | outcome [5] | outcome [6] | outcome [7] | outcome [8] | outcome [9] | outcome [10] | outcome [11] | outcome [12] | outcome [13] | outcome [15] | outcome [16]
active: Potency [20] 27.3 nM

CC(C)[C@H]1CC[C@@H](C)CC1=O
inactive: Potency [1] | Potency [3] | Potency [20] | outcome [4] | outcome [6] | outcome [7] | outcome [8] | outcome [9] | outcome [10] | outcome [11] | outcome [13] | outcome [15] | outcome [16]

CC1CCC(CO)CC1 (stereo not drawn)
inactive: Potency [2] | Potency [3] | Potency [20] | outcome [4] | Potency [19] | outcome [14] | outcome [5] | outcome [8] | outcome [9] | outcome [10] | outcome [11] | outcome [12] | outcome [13] | outcome [15] | outcome [16] | Potency [17]

COc1ccnc(CS(=O)c2nc3cc(OC(F)F)ccc3[nH]2)c1OC (stereo not drawn)
inactive: Potency [2] | Potency [3] | Potency [20] | outcome [4] | Potency [19] | outcome [14] | outcome [5] | outcome [6] | outcome [7] | outcome [8] | outcome [9] | outcome [10] | outcome [11] | outcome [12] | outcome [13] | outcome [15] | outcome [16] | Potency [17] | Potency [18]
